Measurements as given in PubChem BioAssay (EPA / NIEHS).
Calls of active or inactive are those of the source. How the source made its calls: active means hit-call score of the fitted dose curve at least 0.9, where 1 is the maximum; inactive means score below 0.9.

How the values were obtained:
[1] = read-out: TIMP metallopeptidase inhibitor 2 (TIMP2), TIMP2 (gene 7077); test: BSK_KF3CT_TIMP2: BioMAP Diversity Plus: KF3CT Assay for TIMP metallopeptidase inhibitor 2 (TIMP2) Biomarker Activity (AID 2283071); settings: primary human keratinocytes with fibroblasts; actives raise or lower the signal
Outline: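 Co-culture of human primary keratinocytes and foreskin fibroblasts, measured 24 h after chemical dosing. TIMP-2 quantified by ELISA and fitted in both directions relative to DMSO. Cytotoxicity checked in parallel cultures by SRB total-protein staining.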

[2] = read-out: Transforming growth factor beta 1 (TGFb1), TGFB1 (gene 7040); test: BSK_KF3CT_TGFb1: BioMAP Diversity Plus: KF3CT Assay for Transforming growth factor beta 1 (TGFb1) Biomarker Activity (AID 2283072); settings: primary human keratinocytes with fibroblasts; actives raise or lower the signal
Outline: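 Human keratinocyte/foreskin fibroblast co-culture; TGF-b1 measured by ELISA 24 h after dosing, fitted bidirectionally versus DMSO. Cytotoxicity checked in parallel cultures by total protein (SRB staining, 560 nm).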

[3] = read-out: C-C motif chemokine 2 (Homo sapiens) (UniProt P13500); test: BSK_KF3CT_MCP1: BioMAP Diversity Plus: KF3CT Assay for Monocyte Chemoattractant Protein 1 (MCP1/CCL2) Biomarker Activity (AID 2283073); settings: primary human keratinocytes with fibroblasts; actives raise or lower the signal
Outline: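 Human keratinocyte–foreskin fibroblast co-culture; MCP-1 measured by ELISA 24 h after dosing. Bidirectional fit vs DMSO; cytotoxicity tracked by SRB total protein in parallel cultures.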

[4] = read-out: Matrix Metallopeptidase 9 (MMP9), MMP9 (gene 4318); test: BSK_KF3CT_MMP9: BioMAP Diversity Plus: KF3CT Assay for Matrix Metallopeptidase 9 (MMP9) Biomarker Activity (AID 2283074); settings: primary human keratinocytes with fibroblasts; actives raise or lower the signal
Outline: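 Human keratinocyte/foreskin fibroblast co-culture; compound added; 24 h; MMP-9 by ELISA; bidirectional fit vs DMSO baseline.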

[5] = read-out: urokinase plasminogen activator (uPA), PLAU (gene 5328); test: BSK_KF3CT_uPA: BioMAP Diversity Plus: KF3CT Assay for urokinase plasminogen activator (uPA) Biomarker Activity (AID 2283075); settings: primary human keratinocytes with fibroblasts; actives raise or lower the signal
Outline: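 ELISA readout of uPA, analyzed for signal gain or loss relative to DMSO, from a human primary keratinocyte–foreskin fibroblast co-culture measured 24 h after chemical treatment.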

[6] = read-out: E-selectin (Homo sapiens) (UniProt P16581); test: BSK_LPS_Eselectin: BioMAP Diversity Plus: LPS Assay for Eselectin Biomarker Activity (AID 2283077); settings: primary human HUVEC with PBMC; actives raise or lower the signal
Outline: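 Human umbilical vein endothelial cells co-cultured with PBMC under LPS stimulation; cell-surface E-selectin measured by ELISA 24 h after dosing. Change in either direction versus DMSO, with SRB total-protein staining in parallel cultures for cytotoxicity.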

[7] = read-out: Interleukin-8 (IL8), CXCL8 (gene 3576); test: BSK_LPS_IL8: BioMAP Diversity Plus: LPS Assay for Interleukin-8 (IL8) Biomarker Activity (AID 2283078); settings: primary human HUVEC with PBMC; actives raise or lower the signal
Outline: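 Human umbilical vein endothelial cells co-cultured with PBMC, LPS-stimulated, exposed to compound for 24 h. IL-8 quantified by ELISA; fitted in both directions against DMSO, with SRB total-protein staining of parallel cultures for cytotoxicity.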

[8] = BSK_LPS_SRB: Viability Assessment in the BioMAP Diversity Plus: LPS Assay (AID 2283079); settings: primary human HUVEC with PBMC;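 further: total protein by sulforhodamine B absorbance as a cytotoxicity measure; measured one day after compound addition; fitted in both directions against DMSO so loss or gain of signal counts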
Outline: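 Co-culture of human umbilical vein endothelial cells and PBMC, read 24 h after dosing. Total protein by 0.1% SRB staining after 10% TCA fixation, absorbance at 560 nm; bidirectional fit against DMSO.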

[9] = read-out: Interleukin-1 alpha (IL1a), IL1A (gene 3552); test: BSK_LPS_IL1a: BioMAP Diversity Plus: LPS Assay for Interleukin-1 alpha (IL1a) Biomarker Activity (AID 2283080); settings: primary human HUVEC with PBMC; actives raise or lower the signal
Outline: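 Human umbilical vein endothelial cells co-cultured with PBMC and stimulated with LPS; IL-1a measured by ELISA 24 h after dosing. Bidirectional fitting against DMSO; cytotoxicity checked by SRB staining in parallel cultures.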

[10] = read-out: Monocyte Chemoattractant Protein-1 (MCP1), CCL2 (gene 6347); test: BSK_LPS_MCP1: BioMAP Diversity Plus: LPS Assay for Monocyte Chemoattractant Protein-1 (MCP1) Biomarker Activity (AID 2283081); settings: primary human HUVEC with PBMC; actives raise or lower the signal
Outline: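 Human umbilical vein endothelial cells co-cultured with PBMC, LPS-stimulated; secreted MCP-1 measured by ELISA 24 h after compound addition. Bidirectional curve fitting against DMSO baseline; SRB total-protein staining in parallel cultures for cytotoxicity.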

[11] = BSK_LPS_PGE2: BioMAP Diversity Plus: LPS Assay for Prostaglandin E2 (PGE2) Biomarker Activity (AID 2283082); settings: primary human HUVEC with PBMC; actives raise or lower the signal
Outline: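 HUVEC plus human PBMC co-culture stimulated with LPS; secreted PGE2 quantified by ELISA 24 h after chemical dosing. Activity fitted bidirectionally against DMSO baseline; parallel SRB staining (0.1% SRB after 10% TCA fixation, 560 nm) flags overt cytotoxicity.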

[12] = read-out: Macrophage colony-stimulating factor (MCSF), CSF1 (gene 1435); test: BSK_LPS_MCSF: BioMAP Diversity Plus: LPS Assay for Macrophage colony-stimulating factor (MCSF) Biomarker Activity (AID 2283083); settings: primary human HUVEC with PBMC; actives raise or lower the signal
Outline: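 HUVEC–PBMC co-culture, M-CSF measured by ELISA 24 h after chemical dosing. Fitted in both directions relative to DMSO as negative control; overt cytotoxicity assessed by SRB total-protein staining in parallel cultures.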

[13] = read-out: Tissue Factor, F3 (gene 2152); test: BSK_LPS_TissueFactor: BioMAP Diversity Plus: LPS Assay for Tissue Factor Biomarker Activity (AID 2283084); settings: primary human HUVEC with PBMC; actives raise or lower the signal
Outline: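 Human umbilical vein endothelial cells co-cultured with PBMC were dosed with compound. Cell-surface CD142 was measured by ELISA 24 h later. Activity was fitted bidirectionally against DMSO, with SRB total-protein staining in parallel cultures for cytotoxicity.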

[14] = read-out: Tumor necrosis factor (Homo sapiens) (UniProt P01375); test: BSK_LPS_TNFa: BioMAP Diversity Plus: LPS Assay for Tumour Necrosis Factor alpha (TNFa) Biomarker Activity (AID 2283085); settings: primary human HUVEC with PBMC; actives raise or lower the signal
Outline: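 Human umbilical vein endothelial cells co-cultured with PBMC and stimulated with LPS. TNFa was measured by ELISA 24 h after chemical dosing, fitted bidirectionally relative to DMSO.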

[15] = read-out: Vascular cell adhesion molecule 1 (VCAM1), VCAM1 (gene 7412); test: BSK_LPS_VCAM1: BioMAP Diversity Plus: LPS Assay for Vascular cell adhesion molecule 1 (VCAM1) Biomarker Activity (AID 2283086); settings: primary human HUVEC with PBMC; actives raise or lower the signal
Outline: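 Human umbilical vein endothelial cells co-cultured with PBMC and stimulated with LPS; VCAM-1 measured by ELISA 24 h after dosing. Bidirectional curve fitting against DMSO baseline; cytotoxicity tracked in parallel by SRB total-protein staining.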

[16] = read-out: CD38, CD38 (gene 952); test: BSK_SAg_CD38: BioMAP Diversity Plus: SAg Assay for CD38 Biomarker Activity (AID 2283087); settings: primary human HUVEC with PBMC; actives raise or lower the signal
Outline: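 Human HUVEC plus PBMC co-culture stimulated with superantigen; CD38 measured by ELISA 24 h after chemical dosing. Fluorescence read-out, bidirectional fit against DMSO; cytotoxicity tracked in parallel by SRB and Alamar Blue.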

[17] = read-out: CD40, CD40 (gene 958); test: BSK_SAg_CD40: BioMAP Diversity Plus: SAg Assay for CD40 Biomarker Activity (AID 2283088); settings: primary human HUVEC with PBMC; actives raise or lower the signal
Outline: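 HUVEC plus PBMC co-culture, superantigen-activated, with CD40 read by ELISA 24 h after dosing. Curves fitted in both directions against DMSO. Overt cytotoxicity checked by parallel SRB total-protein staining.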

[18] = read-out: CD69, CD69 (gene 969); test: BSK_SAg_CD69: BioMAP Diversity Plus: SAg Assay for CD69 Biomarker Activity (AID 2283089); settings: primary human HUVEC with PBMC; actives raise or lower the signal
Outline: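 ELISA, fluorescence read-out: CD69 on human umbilical vein endothelial cell + PBMC co-culture, 24 h post-dosing. Gain or loss of signal fitted bidirectionally against DMSO baseline.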

[19] = read-out: Monocyte Chemoattractant Protein-1 (MCP1), CCL2 (gene 6347); test: BSK_SAg_MCP1: BioMAP Diversity Plus: SAg Assay for Monocyte Chemoattractant Protein-1 (MCP1) Biomarker Activity (AID 2283090); settings: primary human HUVEC with PBMC; actives raise or lower the signal
Outline: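 MCP-1 levels in the endothelial–PBMC SAg co-culture were quantified by ELISA at 24 h post-dosing; both increases and decreases versus DMSO scored. Cytotoxicity monitored by SRB total protein in parallel cultures.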

Measured: AC50

Chain of Tumor necrosis factor (Homo sapiens) (P01375 whole entry, looked up): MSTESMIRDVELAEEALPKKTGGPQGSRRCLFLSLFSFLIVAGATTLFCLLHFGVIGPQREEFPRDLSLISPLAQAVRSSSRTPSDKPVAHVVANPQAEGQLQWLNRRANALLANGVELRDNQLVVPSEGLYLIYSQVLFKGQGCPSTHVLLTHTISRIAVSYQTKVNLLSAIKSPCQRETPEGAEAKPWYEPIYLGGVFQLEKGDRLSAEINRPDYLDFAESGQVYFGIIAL
Chain of E-selectin (Homo sapiens) (P16581 whole entry, looked up): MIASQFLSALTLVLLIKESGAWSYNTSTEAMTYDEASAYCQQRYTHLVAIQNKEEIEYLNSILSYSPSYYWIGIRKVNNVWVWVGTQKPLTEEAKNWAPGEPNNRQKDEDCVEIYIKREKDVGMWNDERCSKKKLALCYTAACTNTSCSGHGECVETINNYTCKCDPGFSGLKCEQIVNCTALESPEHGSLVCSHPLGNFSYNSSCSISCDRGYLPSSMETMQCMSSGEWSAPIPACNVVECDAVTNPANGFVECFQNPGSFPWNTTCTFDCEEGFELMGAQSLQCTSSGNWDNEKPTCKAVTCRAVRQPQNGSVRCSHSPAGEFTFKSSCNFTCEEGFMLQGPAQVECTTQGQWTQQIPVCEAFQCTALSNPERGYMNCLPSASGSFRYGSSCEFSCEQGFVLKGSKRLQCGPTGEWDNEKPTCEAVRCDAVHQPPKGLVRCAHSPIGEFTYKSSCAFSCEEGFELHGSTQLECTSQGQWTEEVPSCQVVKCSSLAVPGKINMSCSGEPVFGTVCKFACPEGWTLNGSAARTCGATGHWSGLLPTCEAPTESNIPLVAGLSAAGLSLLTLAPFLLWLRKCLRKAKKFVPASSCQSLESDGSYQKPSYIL

NC(=O)c1c(Cl)cccc1Cl
inactive: all assays above

OCCN1CCOCC1
inactive: all assays above

CC(=O)CCC=C(C)CCC=C(C)C
inactive: all assays above

CC(=O)OC(C)(C)C1CC=C(C)CC1 (centres undefined)
active: [1] 33.8 µM | [5] 32.4 µM
inactive: all other assays above

CC=CC(=O)C1=C(C)C=CCC1(C)C
inactive: all assays above

CC(C)(C)c1cccc(O)c1
inactive: all assays above
